Test results published in PubChem BioAssay.
The source made the active and inactive calls.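 The calls were made as follows, unless noted: active = fluorescence slope higher than the sample average by over 3 SD (cut at about -0.22 in these data, passing the limit was not always enough); inactive = the rest.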

Legend:
[1] = inhibitors of TNFa-induced NFkB p65 translocation, primary screen, imaging, HUVEC, MLSMR starter and 10KST1 sets (AID 438;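 active = inhibition above 20% together with a positive visual image hit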;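 also: compound added about 3h40 before a 20 min TNFalpha stimulation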;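 as to inhibition: signal is the nuclear over cytoplasmic p65 intensity ratio per well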); details: HUVEC TNFa-induced p65 nuclear translocation; cell count: measured here: nuclei count (cytotoxicity indicator), at 2.08 µM; inhibition: at 2 µM, stronger effect = higher value, 0% TNFa-plus-vehicle, 100% no-TNFa wells
[2] = inhibitors of mutant huntingtin aggregation, primary screen, imaging, exon1htt(103Q)mCFP cells, high-content imaging (AID 483;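 active = visual image review flags a hit and inhibition of aggregation exceeds 20%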;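 also: compound exposure lasted 3 days before fixation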;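 as to nuclei count: percent of the per-plate median nuclei count of sample wells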); details: exon1htt(103Q)mCFP cell line, aggregate imaging, at 2 µM; inhibition of aggregation: stronger effect = higher value; nuclei count: measured here: cell count, toxicity
[3] = inhibitors of E-selectin induction by TNFa, primary screen, imaging, HUVEC, immunofluorescence, MLSMR starter and 10KST1 sets (AID 487;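 active = visually confirmed hit in the image check and inhibition above 20%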;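 as to inhibition: signal is fraction of cell area covered by stained E-selectin grains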;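 as to nuclei count: 100% = median nuclei count of all wells on the same plate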); details: HUVEC TNFalpha-induced E-selectin immunofluorescence imaging, at 2 µM; inhibition: stronger effect = higher value; nuclei count: measured here: cell number, toxicity
[4] = biological target: Voltage-gated potassium channel subunit beta-2 (Rattus norvegicus) (UniProt P62483); test: KvBeta enzyme negative modulators, primary screen, biochemical, NADPH fluorescence (AID 622); details: recombinant KvBeta, 4-cyanobenzaldehyde reduction, at 10 µM, stronger effect = higher value;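 also: slope of raw intensity against log time taken from 70 to 1610 s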
[5] = biological target: Voltage-gated potassium channel subunit beta-2 (Rattus norvegicus) (UniProt P62483); test: KvBeta positive modulators, primary screen, biochemical, NADPH fluorescence (AID 623;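 active = NADPH fluorescence slope more negative than the mean of all samples by about 3 SD, 99.7% confidence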;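 also: fluorescence intensity change per second fitted from 20 to 320 s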); details: Recombinant KvBeta, NADPH fluorescence decrease slope, 10 min; at 10 µM; stronger effect = lower value
[6] = biological target: Alpha-2C adrenergic receptor (Homo sapiens) (UniProt P18825); test: modulators of alpha2C/GIRK thallium flux, primary screen, cell-based, HEK293 alpha2C/GIRK1/2 (AID 624;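 active = fluorescence slope after compound addition differing from the mean of all screened samples at 99.7% confidence, in either direction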;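 also: slope of fluorescence ratio to pre-addition baseline per second over 15 to 24 s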); details: thallium flux BTC fluorescence, at 10 µM, actives lie on both sides
[7] = inhibitors of Sendai virus-induced IRF3 signaling, primary screen, TLR/RLR signaling modifier project, cell-based, Sendai virus stimulus, luciferase, 10K MLSCN set (AID 602276;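 active = inhibition at or above 50% at 10 µM; inactive = inhibition below 50%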;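 also: firefly luciferase from ISG56 promoter only with Renilla not read in this screen; 0% = Sendai virus plus DMSO and 100% = medium plus DMSO without virus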); details: HEK293 RL24 IRF3 luciferase reporter, at 10 µM, stronger effect = higher value
[8] = inhibitors of poly I:C-induced TLR3 signaling, primary screen, cell-based, poly I:C stimulus, luciferase, 10K MLSCN set (AID 602277;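 active = inhibition of the reporter signal at or above 50%; inactive = inhibition below 50%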); details: HEK293-TLR3 RL24 IRF3 luciferase reporter, at 10 µM, stronger effect = higher value

Chain of Alpha-2C adrenergic receptor (Homo sapiens) (P18825 whole entry, looked up): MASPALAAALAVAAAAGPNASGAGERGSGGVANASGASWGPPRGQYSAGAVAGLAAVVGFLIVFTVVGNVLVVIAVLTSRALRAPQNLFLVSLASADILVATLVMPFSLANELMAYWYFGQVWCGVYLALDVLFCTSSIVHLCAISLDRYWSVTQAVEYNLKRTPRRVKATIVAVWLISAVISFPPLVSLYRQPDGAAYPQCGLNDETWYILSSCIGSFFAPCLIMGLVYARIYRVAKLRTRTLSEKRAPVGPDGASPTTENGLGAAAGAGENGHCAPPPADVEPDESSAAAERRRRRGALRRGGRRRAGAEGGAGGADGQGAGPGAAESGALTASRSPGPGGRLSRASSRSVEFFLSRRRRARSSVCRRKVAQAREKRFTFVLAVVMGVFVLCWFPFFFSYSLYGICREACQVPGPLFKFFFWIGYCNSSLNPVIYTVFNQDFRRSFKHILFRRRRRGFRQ
Chain of Voltage-gated potassium channel subunit beta-2 (Rattus norvegicus) (P62483 whole entry, looked up): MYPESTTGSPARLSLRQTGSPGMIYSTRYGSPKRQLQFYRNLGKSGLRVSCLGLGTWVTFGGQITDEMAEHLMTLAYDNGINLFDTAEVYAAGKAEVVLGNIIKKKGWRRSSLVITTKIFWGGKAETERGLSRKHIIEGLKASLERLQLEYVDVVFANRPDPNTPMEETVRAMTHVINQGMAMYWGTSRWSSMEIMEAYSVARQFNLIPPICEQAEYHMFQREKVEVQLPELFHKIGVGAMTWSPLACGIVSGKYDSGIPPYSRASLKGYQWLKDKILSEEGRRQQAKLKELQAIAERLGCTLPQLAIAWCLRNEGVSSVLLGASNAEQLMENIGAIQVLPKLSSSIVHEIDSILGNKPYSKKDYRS

Row | Compound | cell count [1] | inhibition [1] | inhibition of aggregation [2] | nuclei count [2] [%] | inhibition [3] | nuclei count [3] [%] | fluorescence slope [4] | NADPH fluorescence slope [5] | slope [6] | inhibition [7] | inhibition [8]
1 | Cc1nnc(SCC(=O)Nc2c(Cl)cccc2Cl)[nH]c1=O | 598 | 1.1% (inactive) | 17.6% (inactive) | 87 | 17.8% (inactive) | 103 | -0.553 (inactive) | -4.3e-05 (inactive) | 0.00796 (inactive) | 8.99% (inactive) | 41.1% (inactive)
2 | Cc1ccc(C(=O)Nc2ccc3c(c2)OCO3)cc1S(=O)(=O)N1CCCC1 | 396 | 0% (inactive) | 12.6% (inactive) | 83.3 | 14.2% (inactive) | 107 | -0.398 (inactive) | 1.4e-05 (inactive) | 0.00564 (inactive) | 10.6% (inactive) | -64.5% (inactive)
3 | CC1(C)CC(=O)CC(=Nc2ccc(C(=O)O)cc2)C1 | 487 | 4.2% (inactive) | 10.3% (inactive) | 89.1 | 2.7% (inactive) | 112 | -0.497 (inactive) | -5.1e-05 (inactive) | 0.0073 (inactive) | 6.49% (inactive) | 42.2% (inactive)
4 | CCOc1ccc(S(=O)(=O)NCC2CCCO2)c2cccnc12 (centres undefined) | 365 | -1.7% (inactive) | -30.7% (inactive) | 104 | 36.8% (inactive) | 105 | -0.497 (inactive) | 8e-05 (inactive) | 0.00707 (inactive) | 17.5% (inactive) | 21.3% (inactive)
5 | CC1(C)COCN1S(=O)(=O)c1ccc(C(=O)Nc2nnc(-c3ccc(Cl)s3)o2)cc1 | 440 | 10.8% (inactive) | -2.8% (inactive) | 98.3 | -26.4% (inactive) | 93.8 | -0.545 (inactive) | 1.8e-05 (inactive) | 0.00616 (inactive) | 49.1% (inactive) | 36.9% (inactive)
6 | CCN(CC)S(=O)(=O)c1cccc(-c2nnc(SCC(N)=O)n2CCc2ccccc2)c1 | 635 | -4.4% (inactive) | -2.2% (inactive) | 105 | -32.3% (inactive) | 125 | -0.592 (inactive) | -8.5e-06 (inactive) | 0.00663 (inactive) | 7.68% (inactive) | 11.1% (inactive)
7 | CCOC(=O)N1CCC(N2CC34C=CC(O3)C(C(=O)O)C4C2=O)CC1 (centres undefined) | 811 | 4.4% (inactive) | 14.5% (inactive) | 106 | -9.6% (inactive) | 114 | -0.552 (inactive) | 2.3e-05 (inactive) | 0.00719 (inactive) | 4.63% (inactive) | 12.4% (inactive)
8 | O=C(Nc1ccc2c(c1)OCCO2)C1CCCN1S(=O)(=O)c1cccc2cccnc12 (centres undefined) | 743 | 4.4% (inactive) | 4.5% (inactive) | 128 | -42.2% (inactive) | 106 | -0.537 (inactive) | -4.4e-05 (inactive) | 0.00567 (inactive) | 3.98% (inactive) | 22.9% (inactive)
9 | CN(C)CC(C(=O)c1ccccc1)c1ccccc1 (centres undefined) | 460 | 2.4% (inactive) | -28% (inactive) | 13.4 | 20.2% (inactive) | 113 | -0.251 (inactive) | -1.2e-05 (inactive) | 0.0054 (inactive) | 11% (inactive) | 82.3% (active)
10 | CC(=O)Nc1ccc(S(=O)(=O)Nc2nc3c(s2)CCCC3)cc1 | 638 | -2.1% (inactive) | 41.1% (inactive) | 95.3 | -46.9% (inactive) | 108 | -0.54 (inactive) | -4.4e-05 (inactive) | 0.00526 (inactive) | 5.19% (inactive) | -2.08% (inactive)
11 | CC1CCN(Cc2nc3c(c(=O)n(C)c(=O)n3C)n2Cc2cccc3ccccc23)CC1 | 703 | -22.3% (inactive) | 12.7% (inactive) | 105 | -26.6% (inactive) | 131 | -0.427 (inactive) | -2.4e-05 (inactive) | 0.00536 (inactive) | 13.1% (inactive) | 41.7% (inactive)
12 | COc1ccc(S(=O)(=O)N2CCCC(C(=O)N3CCCCCC3)C2)cc1 (centres undefined) | 404 | -5.2% (inactive) | -0.4% (inactive) | 106 | -8.6% (inactive) | 105 | -0.403 (inactive) | -5e-05 (inactive) | 0.00316 (inactive) | 12% (inactive) | 10.4% (inactive)
13 | COc1ccc(NC(=O)CN2CCCCC2)cc1 | 494 | -1.5% (inactive) | 5.5% (inactive) | 110 | -23.4% (inactive) | 121 | -0.414 (inactive) | -2.7e-05 (inactive) | 0.00355 (inactive) | 3.07% (inactive) | 11.2% (inactive)
14 | CCNC(=O)CC1C(=O)N(c2ccccc2)C(=O)N1CCC(C)C (centres undefined) | 339 | 2.8% (inactive) | 3.6% (inactive) | 104 | -62.6% (inactive) | 97.9 | -0.512 (inactive) | -3.8e-05 (inactive) | 0.00552 (inactive) | 8.08% (inactive) | 31.4% (inactive)
